Experimental data: PubChem BioAssay AID1159580 (chemical genetic matrix, 2015)
Out of some 5,500 compounds screened, about 2,000 (36%) were called active. Not shown: some 18% with an inconclusive outcome. No stated cut-off is given here; in the data, active means normalized growth mostly below about 0.91 (no sharp cut-off); inconclusive means no clear call, values can overlap the other calls; inactive means mostly above about 0.92. This is one part of the list.

Test: chemical genetic growth profiling, strain panel (AID 1159580);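 further: tested at 20 µM; growth read once vehicle control cultures reached saturation at 30 °C; 1 = growth at the plate median or of vehicle wells; lower values mean less growth of the strain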
Conditions: S. cerevisiae deletion strains, growth OD
[1] = locus YAL021C, strain ccr4, hits give low values
[2] = locus YAL026C, strain drs2, hits give low values
[3] = locus YAL030W, strain snc1, hits give low values
[4] = locus YBL061C, strain skt5, hits give low values
[5] = locus YBR009C, strain hhf1, hits give low values
[6] = locus YBR023C, strain chs3, hits give low values
[7] = locus YBR171W, strain sec66, hits give low values
[8] = locus YBR231C, strain swc5, hits give low values
[9] = locus YBR279W, strain paf1, hits give low values
[10] = locus YCL011C, strain gbp2, hits give low values
[11] = locus YCL016C, strain dcc1, hits give low values
[12] = locus YCL061C, strain MRC1, hits give low values
[13] = locus YCL069W, strain vba3, hits give low values
[14] = locus YCR088W, strain abp1, hits give low values
[15] = locus YDL005C, strain med2, hits give low values
[16] = locus YDL040C, strain nat1, hits give low values
[17] = locus YDR001C, strain nth1, hits give low values
[18] = locus YDR069C, strain doa4, hits give low values
[19] = locus YDR137W, strain rgp1, hits give low values
[20] = locus YDR159W, strain sac3, hits give low values
[21] = locus YDR297W, strain sur2, hits give low values
[22] = locus YDR334W, strain swr1, hits give low values
[23] = locus YDR335W, strain msn5, hits give low values
[24] = locus YDR392W, strain spt3, hits give low values
[25] = locus YEL003W, strain gim4, hits give low values
[26] = locus YEL037C, strain rad23, hits give low values
[27] = locus YEL061C, strain CIN8 (second series), hits give low values
[28] = locus YER015W, strain faa2, hits give low values
[29] = locus YER016W, strain bim1, hits give low values
[30] = locus YER111C, strain swi4, hits give low values
[31] = locus YER155C, strain BEM2 (second series), hits give low values
[32] = locus YFR010W, strain ubp6, hits give low values
[33] = locus YGL167C, strain pmr1, hits give low values
[34] = locus YGL173C, strain kem1, hits give low values
[35] = locus YGL227W, strain vid30, hits give low values
[36] = locus YGL240W, strain doc1, hits give low values
[37] = locus YGL253W, strain hxk2, hits give low values
[38] = locus YHR013C, strain ard1, hits give low values
[39] = locus YHR027C, strain rpn1, hits give low values
[40] = locus YHR030C, strain SLT2, hits give low values
[41] = locus YHR079C, strain IRE1, hits give low values
[42] = locus YHR142W, strain chs7, hits give low values
[43] = locus YJL092W, strain hpr5, hits give low values
[44] = locus YJL095W, strain BCK1 (second series), hits give low values
[45] = locus YJL095W, strain BCK1, hits give low values
[46] = locus YJL115W, strain asf1, hits give low values
[47] = locus YJL129C, strain trk1, hits give low values
[48] = locus YJL154C, strain vps35, hits give low values
[49] = locus YJL164C, strain tpk1, hits give low values
[50] = locus YJL166W, strain qcr8, hits give low values
[51] = locus YJL187C, strain SWE1, hits give low values
[52] = locus YJR066W, strain TOR1, hits give low values
[53] = locus YKL160W, strain elf1, hits give low values
[54] = locus YKR026C, strain gcn3, hits give low values
[55] = locus YKR091W, strain srl3, hits give low values
[56] = locus YLL001W, strain dnm1, hits give low values
[57] = locus YLL026W, hits give low values
[58] = locus YLL041C, strain sdh2, hits give low values
[59] = locus YLR027C, strain aat2, hits give low values
[60] = locus YLR113W, strain HOG1, hits give low values
[61] = locus YLR221C, strain rsa3, hits give low values
[62] = locus YLR258W, strain gsy2, hits give low values
[63] = locus YLR262C, strain YPT6 (second series), hits give low values
[64] = locus YLR320W, strain mms22, hits give low values
[65] = locus YLR342W, strain FKS1, hits give low values
[66] = locus YLR357W, strain rsc2, hits give low values
[67] = locus YLR370C, strain arc18, hits give low values
[68] = locus YLR384C, strain iki3, hits give low values
[69] = locus YML120C, strain ndi1, hits give low values
[70] = locus YMR058W, strain fet3, hits give low values
[71] = locus YMR125W, strain sto1, hits give low values
[72] = locus YMR129W, hits give low values
[73] = locus YMR205C, strain PFK2, hits give low values
[74] = locus YMR231W, strain pep5, hits give low values
[75] = locus YNL071W, strain lat1, hits give low values
[76] = locus YNL183C, strain NPR1, hits give low values
[77] = locus YNL209W, strain ssb2, hits give low values
[78] = locus YNL248C, strain rpa49, hits give low values
[79] = locus YNL322C, strain KRE1 (second series), hits give low values
[80] = locus YNR049C, strain mso1, hits give low values
[81] = locus YOR001W, strain rrp6, hits give low values
[82] = locus YOR070C, strain gyp1, hits give low values
[83] = locus YOR080W, strain dia2, hits give low values
[84] = locus YOR083W, strain WHI5, hits give low values
[85] = locus YOR106W, strain vam3, hits give low values
[86] = locus YOR231W, strain MKK1, hits give low values
[87] = locus YOR265W, strain rbl2, hits give low values
[88] = locus YOR270C, strain vph1, hits give low values
[89] = locus YOR290C, strain snf2, hits give low values
[90] = locus YPL051W, strain arl3, hits give low values
[91] = locus YPL078C, strain atp4, hits give low values
[92] = locus YPL106C, strain sse1, hits give low values
[93] = locus YPL240C, strain hsp82, hits give low values
[94] = locus YPL256C, strain CLN2, hits give low values

Measured: normalized growth

O=c1c2cc(O)c(O)cc2oc2cc(O)c(C3O[C@H](CO)[C@H](O)[C@@H](O)[C@H]3O)c(O)c12 (stereo not given in full)
active: [36] 1.14 [resistant] | [73] 1.13 [resistant]
inactive: [1] 1.01 | [2] 1.02 | [3] 1.02 | [4] 1.03 | [5] 1.08 | [6] 1.02 | [7] 1.02 | [8] 1.03 | [9] 1.01 | [10] 1.04 | [11] 1.02 | [12] 1.02 | [13] 1.02 | [14] 1.03 | [15] 1.04 | [16] 1.02 | [17] 1.02 | [18] 1.03 | [19] 1.04 | [20] 1.11 | locus YDR195W, strain ref2 1.12 | [21] 1.04 | [22] 1.01 | [23] 1.01 | [24] 1.07 | [25] 1.02 | [26] 1.02 | [27] 1.02 | [28] 1 | [29] 1.04 | [30] 1.03 | [31] 1.12 | [32] 1.02 | [33] 1.03 | [34] 1.03 | [35] 1.04 | [37] 0.986 | [38] 1 | [39] 1.01 | [40] 0.973 | [41] 0.982 | [42] 0.945 | [43] 1.03 | [44] 1.02 | [45] 1.03 | [46] 1.01 | [47] 0.999 | [48] 1.02 | [49] 0.98 | [50] 0.993 | [51] 1.02 | [52] 0.937 | [53] 0.988 | [54] 1.02 | [55] 1.03 | [56] 1.04 | [57] 1.02 | [58] 1.01 | [59] 1.01 | [60] 1.1 | [61] 0.985 | [62] 1.06 | [63] 1.02 | [64] 1.07 | [65] 1.03 | [66] 1.01 | [67] 1.01 | [68] 1.01 | [69] 1 | [70] 1.01 | [71] 1.07 | [72] 1.02 | [74] 1.02 | [75] 1.02 | [76] 0.98 | [77] 0.986 | [78] 0.992 | [79] 1.02 | [80] 1.03 | [81] 0.981 | [82] 0.999 | [83] 1.03 | [84] 0.968 | [85] 0.887 | [86] 0.988 | [87] 1.01 | [88] 0.938 | [89] 0.995 | [90] 0.961 | [91] 0.969 | [92] 1.05 | [93] 0.997 | [94] 1

O=c1c(-c2ccc(O)cc2)coc2c(C3O[C@H](CO)[C@@H](O)[C@H](O)[C@H]3O)c(O)ccc12 (stereo not given in full)
inactive: [1] 1.01 | [2] 0.991 | [3] 0.982 | [4] 0.977 | [5] 0.957 | [6] 0.991 | [7] 0.977 | [8] 0.979 | [9] 0.985 | [10] 0.968 | [11] 0.991 | [12] 0.994 | [13] 0.973 | [14] 0.996 | [15] 0.978 | [16] 0.977 | [17] 0.978 | [18] 1 | [19] 0.995 | [20] 0.933 | locus YDR195W, strain ref2 0.951 | [21] 0.978 | [22] 0.973 | [23] 0.987 | [24] 0.876 | [25] 0.979 | [26] 0.973 | [27] 0.974 | [28] 0.993 | [29] 0.989 | [30] 0.98 | [31] 0.947 | [32] 0.977 | [33] 0.965 | [34] 0.977 | [35] 0.982 | [36] 0.957 | [37] 0.982 | [38] 0.921 | [39] 0.987 | [40] 0.957 | [41] 0.976 | [42] 1.04 | [43] 0.992 | [44] 0.987 | [45] 0.973 | [46] 0.98 | [47] 0.997 | [48] 0.972 | [49] 0.999 | [50] 0.98 | [51] 0.977 | [52] 0.898 | [53] 1.04 | [54] 0.982 | [55] 0.98 | [56] 0.99 | [57] 0.993 | [58] 0.992 | [59] 0.965 | [60] 1 | [61] 0.985 | [62] 0.982 | [63] 0.997 | [64] 0.988 | [65] 0.974 | [66] 0.957 | [67] 0.981 | [68] 0.975 | [69] 0.995 | [70] 0.969 | [71] 0.954 | [72] 0.962 | [73] 0.941 | [74] 0.985 | [75] 0.979 | [76] 0.91 | [77] 0.984 | [78] 1.03 | [79] 0.982 | [80] 0.973 | [81] 1.01 | [82] 0.983 | [83] 0.98 | [84] 1.06 | [85] 1.01 | [86] 0.96 | [87] 0.989 | [88] 0.969 | [89] 0.921 | [90] 1.01 | [91] 1.01 | [92] 0.93 | [93] 1.01 | [94] 0.979
